For 110 compounds, INHIBITION results are on record in ChEMBL document CHEMBL4513216, “Probing the Open Global Health Chemical Diversity Library for Multistage-Active Starting Points for Next-Generation Antimalarials” (ACS Infect Dis, 2020).

Screen size: about 69,000 compounds; about 8,600 (12%) showed an effect of 50% or more. For the sample, strong results were picked, then their nearest neighbours and some compounds at random.

This assay has as its system Plasmodium berghei. The assay can be described thus: Screen against P. berghei liver stage (PbLuc), transformed with Luciferase, at 10uM. Format: functional, HepG2. Particulars: tested at 10 uM.
As for `CCS(=O)(=O)N1CCO[C@H]2[C@H](Oc3ncccc3F)CC[C@@H]21`, the INHIBITION was 17.4%. Regarding `CSCC(=O)N1CCCN(Cc2cscn2)CC1`, the INHIBITION stood at 7.77%. For `Cn1c(CN2CCCC(c3noc(C4CC4)n3)C2)cc(=O)n(C)c1=O` (stereo not given), the INHIBITION was -50.5%.

As for `CC(C)OCc1ncn2c1CN(Cc1ccoc1)CCC2`, the INHIBITION is 59%. On to `NC(=O)c1csc(C(=O)N2CCCCC2Cn2cccn2)c1` (stereo not given), for which the INHIBITION was 17.8%. On to `COc1ccc(Cn2nnnc2SCC2CCCN(C)C2)cc1` (stereo not given), for which the INHIBITION is 40.5%. In the case of `Cc1csc(C(Cc2ccsc2)NC(=O)Cn2cccnc2=O)n1` (stereo not given), the INHIBITION was found to be 34%. Next, `CCc1nnc(C(C)N2CCC(NC(=O)C3CCCCC3)CC2)o1` (stereo not given): 11.3%; `CC(c1ccccn1)N(C)Cc1cccc(C(=O)Nc2nccn2C)c1` (stereo not given): 9.57%. Next, `COCCN(CCOC)C(=O)c1cnn(C)c1-n1c(C)ccc1C`: 42.1%; `Clc1cc(CN2CCCN3CCCC3C2)c2ncccc2c1` (stereo not given): 55%.

Take `CCC1CN(CC(=O)NCCN(CC)CC)c2ccccc2S1` (stereo not given): the INHIBITION is 19.4%. For `c1cc(CN2CCc3nc(N4CCOCC4)nc(NC4CC4)c3C2)co1` the value was -15.3%; for `Cc1nc(CN2CCCC2Cn2cncn2)no1` (stereo not given), 34.95%; for `COc1cc(C)sc1C(=O)NCCNc1ccccc1`, 43.1%.

Turning to `O=C(Cc1ccccc1F)N1CCN(C(=O)c2ccoc2)CC1`, the INHIBITION was 16.6%. Next, `Cc1cc(-c2cnc(N3CCC(O)CC3)nc2-c2cccnc2C)on1`: 11.1%; `CCOCCN1CCN(c2ccc(C#N)cn2)CC1`: 45.4%. For the compound `CCCS(=O)(=O)NCCn1ccc(-c2cccs2)n1`, the INHIBITION came to 34.6%. For `CC(C)(C)c1cn(C2CCN(C(=O)c3cncnc3)CC2)nn1` the value was 54.4%; for `CN1C[C@H]2CC[C@@H](CC1=O)N2C(=O)c1cc2ccccc2[nH]c1=O`, -7.53%; for `CCOc1ccccc1-n1c(C2CC2)n[nH]c1=O`, -8.25%. With `CCS(=O)(=O)N1CCCn2cnc(COc3cccnc3)c2C1`, the INHIBITION is on record as 14.6%. Next, `CN1N=C(C(=O)NCCc2ccc(OC3CCCC3)cc2)CCC1=O`: 45.4%.

In the case of `CCn1nc(C)c2nc(C(C)C)nc(N3CCN(C)CC3)c21`, the INHIBITION was -10.1%. Next, `O=C(NC1CCC2(CCC(=O)N2CC2CC2)CC1)c1cnccn1` (stereo not given): -40.5%; `COCC(=O)N(C)Cc1nc(N(C)C)ncc1-c1ccncc1`: -3.53%. For the compound `O=S(=O)(NCCCN1CCCC1)c1cc(F)cc(F)c1`, the INHIBITION turned out to be 71.3%. Next, `CC(C)c1noc(CCCC(=O)NCCOc2ccccc2)n1`: 46.4%. For `Cc1nc(C)c(Cn2ccnc2-c2cc(CN(C)C)cs2)s1` the value was 30.9%; for `CC(CNC(=O)N(C)Cc1ccco1)N1CCc2sccc2C1` (stereo not given), 11.4%; for `Cc1cc(C)nc(N2CCCC(c3cccc(-n4ccnc4)n3)C2)n1` (stereo not given), 69.3%. For `Cn1cc(CN2CCOC(Cc3cccc(F)c3)C2)cn1` (stereo not given) the value was 36.8%; for `c1cnc(N2CCC(OCCN3CCCCC3)C2)nc1` (stereo not given), 40.6%; for `COc1cccc(CNCc2c(C(C)C)nn(C)c2N(C)C)c1OC`, -7.84%.

In the case of `COc1ccc(C)cc1C(=O)NC1(C#N)CCOCC1`, the INHIBITION is 42.1%.

As to `CCO[C@H]1CO[C@@]2(CCCN(S(=O)(=O)c3ccccc3)C2)C1`, the INHIBITION turned out to be 23.9%. For `NC(=O)C1CCN(C(=O)NCc2ccccc2-n2cccn2)C1` (stereo not given) the value was 0.914%; for `COCCC(=O)N1CC2(CCN(c3ccccc3)C2)C1`, 12.1%. Next, `CNC(=O)[C@H]1C[C@@H]2CCN(CCc3ccccc3)C[C@@H]2O1`: 18.3%; `CC(C)c1ccc(C(N)c2cccs2)cc1` (stereo not given): 75.6%. For `O=C(NCCC1CN(Cc2c[nH]cn2)CCO1)c1ccccc1O` (stereo not given) the value was 18.6%. On to `CN(C)S(=O)(=O)N1CCC[C@]2(C[C@@H](Oc3ccccn3)CO2)C1`, for which the INHIBITION turned out to be -21.3%. Next, `Cc1cc(C2CCCN2S(=O)(=O)c2cnn(C)c2)on1` (stereo not given): -9.8%; `CN(C)C(=O)CN1CCC2(CCCN(Cc3cccnc3)C2)C1=O` (stereo not given): 72.9%.

On to `Cc1ccc(C(=O)N2CCCC(CNS(C)(=O)=O)C2)o1` (stereo not given), for which the INHIBITION is 26.4%. For `CN(CCc1ccccc1)Cc1c(C2CCOCC2)[nH]c2ncccc12`, the INHIBITION turned out to be 17.125%.

On to `Cn1cc(C2CCCN2C(=O)CCc2cnn(-c3ccccc3)c2)cn1` (stereo not given), for which the INHIBITION is reported as 5.03%.

With `O=C(c1ccco1)N1CCO[C@@H]2CN(c3ncc(F)cn3)CC[C@@H]2C1`, the INHIBITION amounted to 42.6%. In the case of `Cc1c[nH]c(C2COCCN2S(=O)(=O)c2cn[nH]c2)n1` (stereo not given), the INHIBITION came out at -8.12%. Take `CC(=O)Nc1ccc2c(c1)C1(CCOCC1)C(=O)N2c1ccsc1`: the INHIBITION is listed as 58.7%. For `CN1CCN(C(=O)c2cn(-c3ccc(C(F)(F)F)cn3)nn2)CC1` the value was 59.1%; for `Cc1nc2ccccc2n1Cc1cc(C(=O)N(C)C2CCOCC2)no1`, 37.3%. Consider `O=C(Nc1ccccn1)c1nc(N2CCCC2)ncc1Cl`, for which the INHIBITION is listed as -4.48%.

For `COc1ccc(-c2nnc(C(C)N3CCC4(CC3)OCCO4)o2)cc1` (stereo not given), the INHIBITION is recorded as 69.3%.

As to `CN(Cc1ccc(-n2cccn2)cc1)C[C@@H]1CCCN2CCCC[C@H]12`, the INHIBITION was found to be 70%. As to `CN(C)S(=O)(=O)N1CCC2(CCCN(Cc3ccc(F)cc3)C2=O)C1` (stereo not given), the INHIBITION worked out at 36.8%. Take `COCc1nc(CNC2CCC3(CCNCC3)CC2)no1`: the INHIBITION is 12.1%.

Take `Cc1nccn1-c1ccc(NS(=O)(=O)c2cnn(C)c2)cn1`: the INHIBITION is on record as 4.95%. For `CNC(=O)c1sccc1S(=O)(=O)NC` the value was 46.6%; for `Cc1cc(F)ccc1CN1CCC(O)(CN2CCCCC2)C1` (stereo not given), -10.4%. Next, `CCNC(=O)c1ccc2ccc(N(CC)CC)n2c1`: 55.6%. For `CC(=O)Nc1ccc(CNCc2ccc(CS(C)(=O)=O)cc2)cc1` the value was 38%; for `O=C(NCc1nncn1C1CC1)c1ccccc1Oc1cccnc1`, -18.3%. On to `Cn1cc(CCC(=O)NCc2ccccc2OC(C)(C)C)cn1`, for which the INHIBITION is recorded as -1.3%. On to `Cc1ncncc1C(=O)NCCn1nc2ccccn2c1=O`, for which the INHIBITION is 12.915%. For `O=C(N[C@@H]1CCC[C@@H](N2CCOCC2)[C@@H]1O)c1cc2ccccc2[nH]1` the value was -3.31%; for `c1cnn(CC2CN(Cc3csc(C4CCCCC4)n3)CCO2)c1` (stereo not given), 64.8%.

Turning to `COCC(=O)N1CCC2(CCCN(Cc3ccc(Cl)cc3)CC2)CC1`, the INHIBITION is 17.6%. With `O=C1[C@H]2CN(Cc3ccncc3)C[C@H]2CN1c1ccsc1`, the INHIBITION is 15.9%. Turning to `COc1cc(S(=O)(=O)N2CCc3ccc(Cl)cc32)cc(C(=O)O)c1OC`, the INHIBITION was determined as -11.4%. As for `Oc1cccc2ccc(CN3CCC4(CCNCC4)C3)nc12`, the INHIBITION is on record as 15.9%. For `O=S1(=O)COCCN1Cc1ccc(F)cc1Cl` the value was 33.9%; for `CN(Cc1ccncc1)Cc1cnn(-c2ccc(F)cc2)c1`, 51.8%. For `COc1ccc(CC2CN(C(=O)c3ocnc3C)CCO2)cc1` (stereo not given) the value was 46.4%. Regarding `COCCN1CC(O)CN(C(=O)c2ccc(SC)cc2)CC1=O` (stereo not given), the INHIBITION turned out to be 29%. Regarding `CS(=O)(=O)c1cnc(N2CCCC2)nc1C1CCN(C(=O)C2CC2)CC1`, the INHIBITION is on record as -15.7%. As for `COC[C@@]12CCC[C@@H]1CN(C(=O)CN(C)C)C2`, the INHIBITION turned out to be 56.4%. Next, `CC(C)c1n[nH]c(C2CN(C(=O)c3csnn3)CCO2)n1` (stereo not given): 52.7%; `CCS(=O)(=O)N1C[C@@H](O)[C@H](N2CCc3ccccc3C2)C1`: 9.98%. In the case of `CCN1Cc2c(C(=O)NC)ncn2-c2ccccc2S1(=O)=O`, the INHIBITION worked out at 45.1%. With `C[C@@H]1C[C@@H]2CCN(Cc3ccccn3)C[C@H]2O1`, the INHIBITION worked out at 55.5%. With `Cc1cc(C)nc(N2CCC(c3cncc(-n4ccnc4)n3)CC2)n1`, the INHIBITION is 66.4%. Next, `COCCN(Cc1cccnc1)c1nc(C)nc2oc(C)nc12`: 44.3%; `CC(C)CCn1ccc(NC(=O)N2CCCC2CN2CCOCC2)n1` (stereo not given): -0.551%.

Regarding `COc1ccc(OC)c(C2c3c(n[nH]c3C)N=C3COC(=O)C32)c1` (stereo not given), the INHIBITION is recorded as -15%.

For `CC(=O)c1ccc(N2CCCC(CO)(CCc3ccccc3)C2)nc1` (stereo not given), the INHIBITION stood at 43.7%. Next, `Cc1csc(CN2CCC3(CC2)COC(COCC2CC2)C3)n1` (stereo not given): 43%; `COCCO[C@H]1CCN(c2cc(OC)ncn2)[C@H]1Cc1cccnc1`: 82.8%; `CCN(CC)CC(=O)N1CCCC1Cn1cccn1` (stereo not given): 21.5%.

Turning to `COCC(=O)N1C[C@H]2CNC[C@@]2(C(=O)NCc2c(C)noc2C)C1`, the INHIBITION is on record as -31.9%. For `Cc1cnc(NC(=O)CSC2CCc3ccccc3NC2=O)s1` (stereo not given) the value was 54.6%. As for `Cc1cccc2nc(CSCC(=O)Nc3nnc(C(C)C)s3)cc(=O)n12`, the INHIBITION is 24.5%. Next, `CCOc1ccc(Cl)c(C(=O)N2CCCC(c3ccn[nH]3)C2)n1` (stereo not given): -10.1%; `Cc1ccc(C(=O)NCc2ccccc2S(=O)(=O)N(C)CCO)cc1F`: -27.8%. Next, `Fc1ccc(CNCc2cc(Br)c3c(c2)OCO3)cc1`: 78%; `CCNC(=O)N1CCC2(C1)c1ccccc1S(=O)(=O)N2CCOC` (stereo not given): -1.15%; `CN(C)c1cc(CNC(=O)NCC2(C)CCCS2)ccn1` (stereo not given): -15.5%.

`CCOCC1CN(c2ccc(C)nn2)Cc2nn(CC)cc21` (stereo not given): the INHIBITION was found to be 63.5%.

In the case of `Cn1cc(CN2CCCC3(CCN3S(C)(=O)=O)C2)cn1` (stereo not given), the INHIBITION was 28.7%.

Regarding `Cc1cc(NCCC(=O)NC2CCS(=O)(=O)C2)nc(-c2ccncc2)n1` (stereo not given), the INHIBITION is listed as 15.7%. `CC(NC(=O)NCCCN(C(C)C)S(C)(=O)=O)c1ccncc1` (stereo not given): the INHIBITION was -11.4%. For `NC(=O)C1CCN(C(=O)c2ccn(-c3cccc(Cl)c3)n2)C1` (stereo not given), the INHIBITION was -1.14%. As for `CO[C@@H]1CCN(Cc2ccoc2)[C@@H]2CN(Cc3ccco3)C[C@@H]21`, the INHIBITION is 45.2%. Regarding `CC(C)c1nccc(N2CCN(CC(=O)N3CCOCC3)CC2)n1`, the INHIBITION was found to be -0.96%. In the case of `CC1CCN(C(=O)CN2CC(c3nc(C4CC4)no3)C2)CC1`, the INHIBITION worked out at 58.1%.

Take `CCN(CC1=CCN(C)CC1)C(=O)CCOC`: the INHIBITION was 29.5%. Next, `CNc1cc(C2CCCN(S(=O)(=O)c3cn[nH]c3)C2)ccn1` (stereo not given): 28%. Take `O=S(=O)(NCCCn1cncn1)c1ccc2c(c1)CCCC2`: the INHIBITION worked out at 50.4%. For the compound `CC(NC(=O)Cc1ccccc1F)(C(N)=O)c1cccc(Cl)c1` (stereo not given), the INHIBITION is recorded as 32%.
